These results are taken from PubChem BioAssay (NCATS).

Test [1] addresses Rap guanine nucleotide exchange factor 3 (Homo sapiens) (UniProt O95398). The test is described as follows: Confirmatory qHTS for antagonist of cAMP-regulated guanine nucleotide exchange factor 3 (EPAC1) (AID 1645880). Also: nearly all actives have a fitted effect of over 55% in size. Also: potency is read from the fitted curve at half-maximal effect. The essentials:
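Released BODIPY-GDP fluoresces less than Rap1-bound BODIPY-GDP; the signal is followed at 480/540 nm at 5-min intervals over 30 min, after 5 min at room temperature. Reactions contain 100 nM EPAC1, 250 nM RAP1B-BODIPY-GDP and 50 uM GDP; results are normalized to ATA and DMSO.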
For orientation: qHTS replaces the single test concentration by a dilution series.

The target is the same in test [2]. The test is described as follows: Confirmatory qHTS for agonist of cAMP-regulated guanine nucleotide exchange factor 3 (EPAC1) (AID 1645881). Also: nearly all actives have a fitted effect of over 75% in size. Also: potency is read from the fitted curve at half-maximal effect.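 As to activation: EPAC1 catalysed release of BODIPY-GDP from Rap1B seen as fluorescence loss; 100% = effect of cAMP agonist control.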
The target in test [3] is Rap guanine nucleotide exchange factor 4 (Homo sapiens) (UniProt Q8WZA2). The test is described as follows: Confirmatory qHTS for agonist of cAMP-regulated guanine nucleotide exchange factor 4 (EPAC2) (AID 1645884).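 Also: nucleotide exchange releases bodipy-GDP from Rap1 and this lowers its fluorescence; nearly all actives have a fitted effect of over 65% in size.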 Also: potency is read from the fitted curve at half-maximal effect. As to activation: % is scaled to controls: 0 for no effect and ±100 for the full control effect.
Rap guanine nucleotide exchange factor 4 (Homo sapiens), sequence (Q8WZA2 whole entry, looked up): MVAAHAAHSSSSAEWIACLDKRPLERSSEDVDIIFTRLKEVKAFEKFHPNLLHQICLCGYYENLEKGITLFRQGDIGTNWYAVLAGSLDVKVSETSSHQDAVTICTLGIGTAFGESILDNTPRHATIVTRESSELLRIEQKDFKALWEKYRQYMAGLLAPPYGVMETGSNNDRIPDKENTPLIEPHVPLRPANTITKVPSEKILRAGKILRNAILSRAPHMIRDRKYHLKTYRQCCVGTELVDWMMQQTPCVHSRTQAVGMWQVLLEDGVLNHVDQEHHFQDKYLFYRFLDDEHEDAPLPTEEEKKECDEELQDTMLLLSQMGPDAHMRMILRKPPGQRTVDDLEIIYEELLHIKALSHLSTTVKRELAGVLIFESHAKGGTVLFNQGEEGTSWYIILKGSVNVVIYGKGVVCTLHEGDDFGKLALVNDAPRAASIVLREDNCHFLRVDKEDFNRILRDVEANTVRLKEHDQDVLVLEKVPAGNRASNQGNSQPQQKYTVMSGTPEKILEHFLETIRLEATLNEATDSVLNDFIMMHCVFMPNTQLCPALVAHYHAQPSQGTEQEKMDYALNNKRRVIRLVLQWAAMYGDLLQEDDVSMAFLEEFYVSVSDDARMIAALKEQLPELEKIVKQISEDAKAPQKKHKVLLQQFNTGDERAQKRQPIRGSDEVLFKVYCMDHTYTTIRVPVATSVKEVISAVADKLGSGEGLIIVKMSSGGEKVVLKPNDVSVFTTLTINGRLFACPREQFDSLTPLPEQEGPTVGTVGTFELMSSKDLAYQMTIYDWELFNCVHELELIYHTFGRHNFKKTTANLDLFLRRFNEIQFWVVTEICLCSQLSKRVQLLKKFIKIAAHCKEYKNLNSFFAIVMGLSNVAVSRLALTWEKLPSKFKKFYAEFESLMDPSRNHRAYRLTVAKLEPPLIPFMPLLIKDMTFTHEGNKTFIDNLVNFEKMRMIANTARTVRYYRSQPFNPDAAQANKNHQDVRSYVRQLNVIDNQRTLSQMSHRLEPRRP
For test [4] the target is unchanged. The test is described as follows: Confirmatory qHTS for antagonist of cAMP-regulated guanine nucleotide exchange factor 4 (EPAC2) (AID 1645885). Also: nearly all actives have a fitted effect of over 25% in size. Also: potency is read from the fitted curve at half-maximal effect. As to activity change, negative = inhibition: % is scaled to controls: 0 for no effect and ±100 for the full control effect.
Test [5] concerns the target Rap guanine nucleotide exchange factor 3 (Homo sapiens) (UniProt O95398). The test is described as follows: Counterscreen qHTS for antagonist of cAMP-regulated guanine nucleotide exchange factor 3 (EPAC1) (AID 1645888). Also: % of control where 0% means no effect. In short, it runs like this: (§1)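 Rap1B-BODIPY-GDP 250 nM + GDP 50 uM; cpds 7-pt, final 9.74 nM–152 uM (activator mode) or from 7.32 nM upwards (inhibitor mode); RT; FI 480/540 nm at 5 and 30 min, then ± cAMP, reread.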
In general terms: Counterscreens check selectivity or assay interference.

Test [6] has the same target. The test is described as follows: Counterscreen qHTS for agonist of cAMP-regulated guanine nucleotide exchange factor 3 (EPAC1) (AID 1645889). Also: nearly all actives have a fitted effect of over 40% in size. Also: potency is read from the fitted curve at half-maximal effect. As to activation: % of control where 0% means no effect. The essentials: as §1

Inconclusive results are not listed. A number with no mark means an inactive call. Active and inactive are the calls of the source. Calls follow the shape of the dose curve; as a rule, active = well fitted curve in the direction sought with a large enough effect; inconclusive = small, poorly fitted or top-dose-only effect, or another doubt; inactive = no such curve, though single readings can be large; an effect the other way counts as inactive or inconclusive.

Rap guanine nucleotide exchange factor 3 (Homo sapiens), sequence (O95398 whole entry, looked up): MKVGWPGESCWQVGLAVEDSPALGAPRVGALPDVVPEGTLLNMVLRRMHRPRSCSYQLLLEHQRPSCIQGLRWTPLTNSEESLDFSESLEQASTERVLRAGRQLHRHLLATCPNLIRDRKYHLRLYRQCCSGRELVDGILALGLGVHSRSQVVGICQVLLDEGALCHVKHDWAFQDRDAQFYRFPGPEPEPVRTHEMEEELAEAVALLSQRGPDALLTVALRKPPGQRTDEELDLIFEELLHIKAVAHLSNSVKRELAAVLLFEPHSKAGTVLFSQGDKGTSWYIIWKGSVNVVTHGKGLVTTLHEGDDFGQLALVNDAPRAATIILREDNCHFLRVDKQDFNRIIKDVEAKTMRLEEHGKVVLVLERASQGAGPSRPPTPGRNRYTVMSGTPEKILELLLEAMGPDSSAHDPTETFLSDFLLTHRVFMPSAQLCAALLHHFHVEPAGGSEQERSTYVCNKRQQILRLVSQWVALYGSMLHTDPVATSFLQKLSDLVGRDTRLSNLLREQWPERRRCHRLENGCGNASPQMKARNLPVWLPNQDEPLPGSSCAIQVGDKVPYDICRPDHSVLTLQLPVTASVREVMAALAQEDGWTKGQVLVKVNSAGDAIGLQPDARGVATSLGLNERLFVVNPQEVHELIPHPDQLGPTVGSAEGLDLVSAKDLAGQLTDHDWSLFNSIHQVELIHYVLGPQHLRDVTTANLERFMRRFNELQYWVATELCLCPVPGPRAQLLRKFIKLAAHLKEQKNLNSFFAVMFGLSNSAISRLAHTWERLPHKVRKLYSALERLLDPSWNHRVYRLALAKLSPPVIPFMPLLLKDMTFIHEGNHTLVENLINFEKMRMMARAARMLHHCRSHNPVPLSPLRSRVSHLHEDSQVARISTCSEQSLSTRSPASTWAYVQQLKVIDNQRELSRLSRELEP

For the molecule `O=C(O)CCN1C(=O)/C(=C\c2cccc(Oc3ccccc3)c2)SC1=S`, the Potency in test [1] is 26.9 µM (active); in test [4], 21.3 µM (active). In addition, the Potency entry in test [2], in test [3], in test [5] and in test [6] was “inactive” in each case.
Take `CCCCNC(=O)Cn1nc(N2CCN(c3ccccc3OC)CC2)ccc1=O`: the Potency result in test [1], in test [2], in test [3], in test [4], in test [5] and in test [6] was “inactive” throughout.
Regarding `Cn1c(N)c(C(=O)COC(=O)COc2ccccc2C#N)c(=O)n(C)c1=O`, the Potency result in test [1], in test [2] and in test [4] was “inactive” each time. Moreover, the activation was 1.14% [at 17.1 µM, percent relative to cAMP agonist control] in test [3] and 3.75% [at 30.8 µM] in test [6]. In addition, the activity change, negative = inhibition in test [5] is 3.67% [at 30.8 µM].
Turning to `Cc1ccn2cc(CNC(=O)c3cccs3)nc2c1`, the Potency entry in test [1], in test [2], in test [3], in test [4], in test [5] and in test [6] was “inactive” in each case.
As for `N#Cc1c(-c2ccccc2)nc(SCc2cccc(C(F)(F)F)c2)[nH]c1=O`, the Potency in test [1] is 26.9 µM (active); in test [4], 75.7 µM (active). Also, the Potency entry in test [2], in test [3], in test [5] and in test [6] was “inactive” each time.
Consider `COc1ccc(/C=C\c2onc(C)c2S(=O)(=O)N2CCC(C(=O)NCCC(C)C)CC2)cc1`, for which the Potency entry in test [1], in test [2] and in test [4] was “inactive” in each case. Besides, the activation was 8.7% [at 17.1 µM, percent relative to cAMP agonist control] in test [3] and 19.1% [at 30.8 µM] in test [6]. Also, in test [5], the activity change, negative = inhibition is -14.8% [at 30.8 µM].
For `O=C(Nc1cccc(Cl)c1)OC1CCCCc2cccnc21` (stereo unspecified), the Potency entry in test [1], in test [2] and in test [4] was “inactive” in each case. Moreover, the activation is 5.07% [at 17.1 µM, percent relative to cAMP agonist control] in test [3] and 25.6% [at 30.8 µM] in test [6]. Also, the activity change, negative = inhibition in test [5] was -21.2% [at 30.8 µM].
In the case of `Oc1ccc(NCc2ccccc2OCc2ccccc2)cc1`, the Potency result in test [1], in test [2], in test [3], in test [4] and in test [5] was “inactive” throughout. For the same molecule, the activation in test [6] is 20.2% [at 30.8 µM].
Regarding `CN(C(=O)COC(=O)/C=C/c1ccc2c(c1)OCO2)c1c(N)n(Cc2ccccc2)c(=O)[nH]c1=O`, the Potency entry in test [1], in test [2], in test [3], in test [4], in test [5] and in test [6] was “inactive” throughout.
`CC(=O)NC(CCS(C)(=O)=O)C(=O)Nc1cccc(C)c1C` (stereo unspecified): the Potency entry in test [1], in test [2], in test [3], in test [4], in test [5] and in test [6] was “inactive” in each case.
Consider `O=C(Cc1ccccc1)NCC(=O)N1CCC1`, for which the Potency entry in test [1], in test [2], in test [3], in test [4], in test [5] and in test [6] was “inactive” in each case.
For the molecule `COc1ccc(/C=C(\NC(=O)c2cccs2)C(=O)Nc2ccc(C)cc2)cc1OC`, the Potency in test [1] was 47.8 µM (active). Also, the Potency result in test [2], in test [3], in test [4], in test [5] and in test [6] was “inactive” throughout.
Turning to `COc1cccc(-c2ccc(C#N)c(OC(=O)c3ccc(Cl)cc3)n2)c1`, the Potency result in test [1], in test [2] and in test [4] was “inactive” in each case. In addition, the activation in test [3] is 0.578% [at 17.1 µM, percent relative to cAMP agonist control]; in test [6], 3.51% [at 30.8 µM]. In addition, the activity change, negative = inhibition in test [5] was -4.63% [at 30.8 µM].
For the molecule `O=C1/C(=C/c2ccc(F)cc2)SC(=S)N1NS(=O)(=O)c1ccccc1`, the Potency in test [1] is 16.9 µM (active). In addition, the Potency entry in test [2], in test [3], in test [4], in test [5] and in test [6] was “inactive” throughout.
Take `OCC[n+]1ccc(/C=C/c2c[nH]c3ccccc23)cc1`: the Potency result in test [1], in test [4] and in test [5] was “inactive” throughout. Also, the Potency in test [2] was 56.2 µM (active); in test [3], 100 µM (active); in test [6], 56.2 µM (active).
Turning to `COc1cc2c(cc1OC)-c1cc(NC3CCCCC3)nc(=O)n1CC2`, the Potency result in test [1], in test [2] and in test [4] was “inactive” each time. For the same molecule, the activation was -2.19% [at 17.1 µM, percent relative to cAMP agonist control] in test [3] and 2.97% [at 30.8 µM] in test [6]. For the same molecule, the activity change, negative = inhibition in test [5] was 14.4% [at 30.8 µM].
Take `O=C(NCCC(=O)N(CCc1ccccc1)Cc1ccccc1)c1ccccc1Cl`: the Potency result in test [1], in test [2] and in test [4] was “inactive” each time. The activation in test [3] was 0.223% [at 17.1 µM, percent relative to cAMP agonist control]; in test [6], 7.42% [at 30.8 µM]. Further, in test [5], the activity change, negative = inhibition was -6.01% [at 30.8 µM].
In the case of `CCOc1cccc(CC(=O)NCc2ccc3c(c2)CCN3C(C)=O)c1OCC`, the Potency entry in test [1], in test [2], in test [3], in test [4], in test [5] and in test [6] was “inactive” in each case.
On to `CC1(C(=O)NS(=O)(=O)c2ccc(Cl)s2)CCN1C(=O)c1ccc(C2CCCCC2)cc1` (stereo unspecified), for which the Potency in test [1] is 79.4 µM (active). The Potency result in test [2] and in test [4] was “inactive” each time. Further, the activation in test [3] was 6.57% [at 17.1 µM, percent relative to cAMP agonist control]; in test [6] it was -4.08% [at 30.8 µM]. Also, the activity change, negative = inhibition in test [5] was -3.31% [at 30.8 µM].
Regarding `COc1ccccc1C1SCCN1S(C)(=O)=O` (stereo unspecified), the Potency entry in test [1], in test [2], in test [3], in test [4], in test [5] and in test [6] was “inactive” in each case.
On to `Cc1ccsc1C(=O)OCC(=O)NCCNC(=O)COC(=O)c1sccc1C`, for which the Potency result in test [1], in test [2], in test [3], in test [4], in test [5] and in test [6] was “inactive” in each case.
